Screening results deposited in PubChem BioAssay by several laboratories.
Rows were chosen to be rich in hits. Some 12% of all compounds tested hit in one or more screens of this group.
KCC2 mod: KCC2 (human) Cl- transport modulation; Q9H2X9; KCC2 cells, thallium flux FluoZin-2 fluorescence; B-score of Tl+ flux slope (higher = more flux/activation; lower = inhibition) at 10 µM; 190,000 tested, 2.2% active;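 active = thallium flux slope and its plate-corrected score both differing from the plate sample mean at a set confidence after two filtering rounds, in either direction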;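 note: slope of fluorescence scaled to starting intensity during 10 to 20 s after thallium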
ROMK primary: human ROMK K+ channel modulation, primary screen; AID 1918; 130,000 tested, 2% active; Tet-inducible ROMK, thallium flux fluorescence; actives lie on both sides; B-score at 10 µM; P48048;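 active = signal ratio slope over the read window, or its plate-corrected B-score, at least 3 SD from the plate mean, either direction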;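 note: B-score of the F/F0 ratio slope over 7 to 12 s after thallium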
Target sequence (P48048 whole entry, looked up): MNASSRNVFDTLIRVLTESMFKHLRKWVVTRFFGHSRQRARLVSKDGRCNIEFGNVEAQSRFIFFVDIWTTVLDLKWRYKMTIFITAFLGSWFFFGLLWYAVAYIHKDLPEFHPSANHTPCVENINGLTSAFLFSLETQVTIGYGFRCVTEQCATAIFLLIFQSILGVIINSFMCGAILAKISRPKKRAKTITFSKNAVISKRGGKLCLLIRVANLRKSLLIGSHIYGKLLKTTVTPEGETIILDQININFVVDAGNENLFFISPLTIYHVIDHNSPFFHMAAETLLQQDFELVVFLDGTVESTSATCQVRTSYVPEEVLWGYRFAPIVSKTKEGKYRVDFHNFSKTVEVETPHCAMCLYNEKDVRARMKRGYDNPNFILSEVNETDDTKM
INS promoter inh: TRM-6 insulin promoter activity inhibition; TRM-6 cells (human fetal islet line), insulin promoter-eGFP reporter, imaging; reporter expression induced with tamoxifen; inhibition, % at 2 µM; 130,000 tested, 0.9% active; AID 1273;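 active = inhibition above the mean plus 3 SD, with well images judged a real hit on visual review, cut at about 60% in these data, passing the limit was not always enough; inconclusive = inhibition over the cutoff but images rejected on review; inactive = inhibition not above the cutoff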
Insulin prom up: MIN6 insulin promoter up-regulation | MIN6 insulin promoter-GFP reporter, high-content imaging; active compounds read high | z-score at 5 µM | 190,000 tested, 0.3% active | AID 1625;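 active = z-score above 3 at 5 µM with at least 500 cells counted in the well; inconclusive = wells under 500 cells, flagged as cytotoxic or low count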
L major viab: inhibitors of Leishmania major promastigote growth | 200,000 tested, 9% active | Leishmania major promastigotes, resazurin fluorescence viability | inhibition, % at 10 µM; in the data active = inhibition above about 50%;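 note: promastigotes grown with compound for 44 hours at 28 °C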
WT yeast gro inh: growth inhibition of WT yeast, mitochondrial fusion screen | 190,000 tested, 2.1% active | mitochondrial fusion phenotypic screen, WT strain | inhibition, % at 10 µM | AID 1362; in the data active = inhibition above about 58%; tested in S. cerevisiae
Each line names hits and unclear results; the compound was inactive in the other large screens.

CC1(C)Cc2c(sc3c2c(=N)n(Cc2ccco2)c(=O)n3Cc2ccccc2)CO1	L major viab 82.3 (no result: ROMK primary)
CCOC(=O)N1CCN(C(=S)Nc2ccc3nc(N4CCN(CC)CC4)cc(C)c3c2)CC1	L major viab 71.8
Cc1ccc(NC(=S)NC(=O)/C=C/c2ccco2)c(O)c1	none (no result: INS promoter inh)
Nc1nnc(SCC(=O)Nc2sc3c(c2C(=O)c2ccccc2)CCCC3)s1	L major viab 56.8
CC1=NNC(=O)C1C(c1ccccc1)C(C#N)C#N (stereo not given)	none (no result: INS promoter inh, Insulin prom up)
Cc1ccc(C(=O)c2c(NC(=O)CSc3nnc(N)s3)sc3c2CCCC3)cc1	L major viab 75.5
Cc1ccccc1N1C(=O)CN(Cc2sccc2C)C1=S	L major viab 93
COc1cc(Cl)c(CC(=O)c2c[nH]c3ccccc23)cc1OC	none (no result: ROMK primary, INS promoter inh, L major viab, WT yeast gro inh)
CCOC(=O)N1CCN(S(=O)(=O)c2ccc3[nH]c(=O)oc3c2)CC1	none (no result: ROMK primary, INS promoter inh, L major viab, WT yeast gro inh)
COc1ccc(C=O)cc1OS(=O)(=O)c1ccccc1[N+](=O)[O-]	L major viab 90 (no result: ROMK primary)
O=C(CCc1ccccc1)NNC(=O)C12CC3CC(CC(C3)C1)C2	none (no result: KCC2 mod, ROMK primary, INS promoter inh)
CCN1C(=O)C2C(c3cccc(F)c3)NC(CC)(C(=O)OC)C2C1=O (stereo not given)	none (no result: INS promoter inh)
O=C(O)/C(=C\c1cccc([N+](=O)[O-])c1)c1ccc(S(=O)(=O)N2CCCCC2)s1	none (no result: ROMK primary, INS promoter inh, L major viab, WT yeast gro inh)
COc1ccc(N(C(=O)c2ccco2)S(=O)(=O)c2cccs2)cc1	KCC2 mod -2.77
C=CCn1c(SCC(=O)N2CC(=O)Nc3ccccc32)nc2scc(-c3cccs3)c2c1=O	L major viab 65 (no result: KCC2 mod, INS promoter inh)
CNS(=O)(=O)c1cc(C(=O)OCC(=O)NC2CCCc3ccccc32)ccc1Cl (stereo not given)	none
O=C(CCCn1c(=S)[nH]c2ccccc2c1=O)NC1CCCCC1	none (no result: Insulin prom up)
Cc1ccccc1NC(=S)NCc1ccc2[nH]c3c(c2c1)CCCC3	WT yeast gro inh 78.7
CCN(CC)S(=O)(=O)c1cc(C(=O)OCC(=O)NC2CCCc3ccccc32)ccc1C (stereo not given)	L major viab 51 (no result: ROMK primary)
COc1ccc2cc(-c3cc(C(=O)OCC(=O)NC4CCS(=O)(=O)C4)c4ccccc4n3)ccc2c1 (stereo not given)	L major viab 60
N#C/C(=C\c1cccs1)c1nc2ccccc2[nH]1	INS promoter inh 85, L major viab 60
COC(CN(C(=O)CCl)C(C(=O)NC1CCCCC1)c1ccc(Cl)cc1)OC (stereo not given)	L major viab 81 (no result: INS promoter inh, Insulin prom up)
CCOC(=O)C1CCC(CN(Cc2ccccc2C)S(=O)(=O)c2ccc([N+](=O)[O-])cc2)CC1 (stereo not given)	L major viab 86, WT yeast gro inh 74
CC(C)(CNS(=O)(=O)c1ccc(Cl)cc1)N1CCCCC1	Insulin prom up 3.6, L major viab 81 (no result: ROMK primary)
COc1ccc(C(CCN2CCCC(C)C2)c2c(OC)cc(OC)c3c(C)cc(=O)oc23)cc1 (stereo not given)	none (no result: ROMK primary, INS promoter inh, Insulin prom up, L major viab, WT yeast gro inh)
O=C(OCc1nc2ccc(Cl)cc2n1CCO)c1ccccc1	none (no result: Insulin prom up)
CCN(CC)C(=O)c1ccc(COc2ccccc2Cl)cc1	L major viab 63 (no result: KCC2 mod)
CCOC(=O)C1CCN(CC(O)COc2ccc(C(C)(C)CC)cc2)CC1 (stereo not given)	L major viab 97 (no result: ROMK primary)
Cn1c(CCN2CCN(c3ccccc3)CC2)nc2cc(NC(=O)c3ccco3)ccc21	WT yeast gro inh 76 (no result: KCC2 mod, ROMK primary, INS promoter inh)
O=C(c1cccc(Oc2c(Cl)cccc2[N+](=O)[O-])c1)N1CCCCC1	none (no result: INS promoter inh)
CNC(=S)N(CCc1ccccc1)Cc1cc2cc(OC)c(OC)cc2[nH]c1=O	INS promoter inh 62.5
CCOc1ccc2nc(NC(=O)c3ccc(OCC4CCCO4)cc3)sc2c1 (stereo not given)	L major viab 86 (no result: ROMK primary, INS promoter inh)
COc1ccc2c(c1)C1C=CCC1C(c1cc3c(cc1Br)OCO3)N2 (stereo not given)	none (no result: ROMK primary, Insulin prom up)
CC(C)N1CC=C2C(C#N)=C(N)C(C#N)(C#N)C(c3ccccc3)C2C1 (stereo not given)	ROMK primary -4.2 (no result: Insulin prom up)
COc1cc(OC)c(C2N(c3cc(C)on3)C(=O)C3CCCN32)cc1OC (stereo not given)	none (no result: KCC2 mod, INS promoter inh)
O=C(NCc1ccco1)c1cc2sccc2n1Cc1ccccc1	WT yeast gro inh 61 (no result: ROMK primary)
Cc1ccc(-c2csc3ncnc(-n4nnc5ccccc54)c23)cc1C	L major viab 76
Oc1ccc(/C=N/NC(=S)NCCN2CCOCC2)c(O)c1	L major viab 96 (no result: INS promoter inh)
CCOC(=O)N(C)OC(=O)Nc1ccc(Cl)c(Cl)c1	WT yeast gro inh 62.0 (no result: KCC2 mod, ROMK primary)
N#Cc1ccccc1OCCCNC1CCCC1	none (no result: INS promoter inh)
CCOC(=O)c1c(C)oc2c1c(C(c1ccccc1)N1CCOCC1)c(O)c1ccccc12 (stereo not given)	WT yeast gro inh 67
Cc1ccc(C)c(OCCOCCN2CC(C)OC(C)C2)c1C (stereo not given)	L major viab 91 (no result: KCC2 mod, INS promoter inh)
CC(=O)/C(N=Nc1ccc(C(=O)O)cc1)=C(\C)O	none (no result: ROMK primary, INS promoter inh, L major viab, WT yeast gro inh)
CCOc1cc(C2C(C#N)=C(N)SC(N)=C2C#N)ccc1OCCN1CCOCC1	none
Cc1c(Cc2ccccc2)c(=O)oc2cc(OCC(=O)c3ccccc3)ccc12	none (no result: ROMK primary)
CC(O)c1ccc(-n2cnnn2)cc1 (stereo not given)	none
Cc1nn(Cc2ccc(Cl)cc2)c(C)c1NC(=O)c1cc(-c2ccc3c(c2)OCO3)on1	none (no result: KCC2 mod)
COC(=O)CN1C(c2ccccc2)=Nc2ccc(Cl)cc2C1c1ccccc1 (stereo not given)	KCC2 mod -4, ROMK primary -3.08
Brc1cc2c(cc1/C=N/Nc1nc(N3CCCCC3)nc(N3CCCCC3)n1)OCO2	L major viab 67.0 (no result: ROMK primary)
CC(C)(C)c1ccc(NC(=O)c2ccccc2)c([N+](=O)[O-])c1	WT yeast gro inh 66 (no result: ROMK primary)
Cc1nn(-c2ccccc2)c2sc(C(=O)O)cc12	none
CCN(CC)CCn1c(=N)n(CCOc2ccccc2)c2ccccc21	L major viab 93.3 (no result: KCC2 mod, ROMK primary, Insulin prom up)
CCc1c(C)nc(SCC(N)=O)c(C#N)c1C	none (no result: INS promoter inh, Insulin prom up, WT yeast gro inh)
CC1CCC(N2CCNCC2)CC1 (stereo not given)	none (no result: ROMK primary, INS promoter inh)
Cn1c(NC(=O)c2cccs2)c(-c2cccs2)c(=O)c2ccccc21	none (no result: KCC2 mod)
CCN(CC)S(=O)(=O)c1cccc(-c2n[nH]c(=S)n2Cc2ccccc2)c1	L major viab 100 (no result: INS promoter inh)
CSc1nccc(Oc2cncc(Cl)c2)n1	none
O=C(CSc1ccc(Br)cc1)Nc1ccccc1Oc1ccccc1	none
CN(C)Cc1c(O)ccc2ccccc12	none (no result: ROMK primary, INS promoter inh, L major viab, WT yeast gro inh)
COc1ccc(C(=S)N2CCOCC2)cc1OS(=O)(=O)c1ccccc1[N+](=O)[O-]	none
Cc1ccc(C)c(-n2c(Cc3cc(=O)[nH]c(=O)[nH]3)nnc2SCC(=O)NCC2CCCO2)c1 (stereo not given)	none (no result: KCC2 mod, INS promoter inh)
O=C(NCc1ccccc1)C1=C[C@H](c2ccc(C(F)(F)F)cc2)C[C@H](OCc2ccc(CO)cc2)O1	none (no result: ROMK primary, INS promoter inh, Insulin prom up)
COc1ccc2nc(NC(=O)c3cc(S(=O)(=O)N4CCOCC4)ccc3C)sc2c1	L major viab 56 (no result: Insulin prom up)
CC(=O)NN1C(=O)c2ccc(Oc3ccc4c(c3)C(=O)N(NC(C)=O)C4=O)cc2C1=O	none
CC(C)(C=O)C1=CC(=O)c2ccccc2C1=O	L major viab 55.6 (no result: ROMK primary)
CC(C)CC(C(=O)NC(C)(C)C)N(Cc1cccs1)C(=O)c1snc(C(N)=O)c1N (stereo not given)	none
CCOc1ccc(CC(=O)N2N=C(C)CC2(O)C(F)(F)F)cc1 (stereo not given)	none (no result: KCC2 mod)
O=C(N/N=C/c1ccc(OC(=O)c2ccc3c(c2)OCO3)cc1)c1cncc(Br)c1	none (no result: ROMK primary)
Cc1ccc(Cn2ncc(Cl)c(Cl)c2=O)cc1	L major viab 60
CCN(CC)CC(C)(C)NS(=O)(=O)c1ccc(Cl)cc1	L major viab 71 (no result: KCC2 mod)
O=C(Nc1ccc(Cl)c(C(F)(F)F)c1)N1CCCC(O)C1 (stereo not given)	none (no result: ROMK primary, Insulin prom up)
